Reference: PubChem BioAssay AID2283193 (EPA ToxCast)
Results filed as inconclusive are left out. The source made the active and inactive calls. The calls were made as follows: active = hit-call score of the fitted dose curve at least 0.9, where 1 is the maximum; inconclusive = response in the unintended direction; inactive = score below 0.9.

Molecular target: human Protein Kinase C, zeta (PKCz), PRKCZ (gene 5590) (UniProt Q05513)
Test: NVS_ENZ_hPKCz: NovaScreen (NVS) Enzymatic Assay for human Protein Kinase C, zeta (PKCz)
Experimental: NVS_ENZ_hPKCz is a biochemical, single-readout assay that uses extracted gene-proteins in a cell-free assay. Measurements were taken 1 hour after chemical dosing in a 384-well plate.NVS_ENZ_hPKCz is one of one assay component(s) measured or calculated from the NVS_ENZ_hPKCz assay. It is designed to make measurements of enzyme activity, a form of enzyme reporter, as detected with fluorescence intensity signals by Fluorescence and electrophoretic mobility shift technology.Data from the assay component NVS_ENZ_hPKCz was analyzed into 1 assay endpoint. This assay endpoint, NVS_ENZ_hPKCz, was analyzed in the positive analysis fitting direction relative to DMSO as the negative control and baseline of activity. Using a type of enzyme reporter, loss-of-signal activity can be used to understand changes in the enzymatic activity as they relate to the gene PRKCZ. Furthermore, this assay endpoint can be referred to as a primary readout, because this assay has produced multiple assay endpoints where this one serves a enzymatic activity function. To generalize the intended target to other relatable targets, this assay endpoint is annotated to the kinase intended target family, where the subfamily is serine/threonine kinase. […]

Chain of human Protein Kinase C, zeta (PKCz), PRKCZ (gene 5590) (Q05513 whole entry, looked up): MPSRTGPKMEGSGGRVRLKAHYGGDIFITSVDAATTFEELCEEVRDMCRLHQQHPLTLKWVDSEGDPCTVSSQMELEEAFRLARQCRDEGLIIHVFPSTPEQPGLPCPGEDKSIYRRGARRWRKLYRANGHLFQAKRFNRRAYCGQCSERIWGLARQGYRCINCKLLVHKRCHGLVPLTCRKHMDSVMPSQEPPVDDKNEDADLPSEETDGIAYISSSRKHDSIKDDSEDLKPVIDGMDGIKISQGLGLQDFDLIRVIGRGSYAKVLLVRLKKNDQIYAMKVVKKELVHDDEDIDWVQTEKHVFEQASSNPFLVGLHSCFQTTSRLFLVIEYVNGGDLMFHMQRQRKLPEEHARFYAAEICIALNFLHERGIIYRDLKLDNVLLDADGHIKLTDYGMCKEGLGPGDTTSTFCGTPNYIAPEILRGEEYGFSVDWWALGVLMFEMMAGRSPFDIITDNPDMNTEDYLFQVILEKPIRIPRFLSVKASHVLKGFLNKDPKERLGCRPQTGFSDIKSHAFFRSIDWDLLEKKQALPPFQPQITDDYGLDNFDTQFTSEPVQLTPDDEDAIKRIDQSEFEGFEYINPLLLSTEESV

`CCCCC(CC)COC(=O)c1ccccc1C(=O)O` (stereo unspecified) was tested, and the outcome was “inactive”.
